# Data reported in PubChem BioAssay (EPA / NIEHS).
# Calls of active or inactive are those of the source. Rule for the calls: active = hit-call score of the fitted dose curve at least 0.9, where 1 is the maximum; inactive = score below 0.9.
# Experiment: Tanguay_ZF_120hpf_CRAN: Oregon State University Tanguay Lab 120 Hour Post-fertilization zebrafish Assay for Craniofacial Malformation (AID 2284397)
# Protocol: Tanguay_ZF_120hpf is a whole embryo, multiplexed endpoint assay using zebrafish larvae exposed for 120 hours post fertilization on a 96-well plate.Tanguay_ZF_120hpf_CRAN is one of one assay component(s) measured or calculated from the Tanguay_ZF_120hpf assay. It is designed to make measurements of zebrafish development as detected with brightfield microscopy of developing zebrafish embryos.Data from the assay component Tanguay_ZF_120hpf_CRAN was analyzed into 1 assay endpoints. This assay endpoint, Tanguay_ZF_120hpf_CRAN, was analyzed in the positive analysis fitting direction relative to DMSO as the negative control and baseline of activity. Using a type of morphology reporter, gain-of-signal activity can be used to understand changes in developmentals as they relate to the whole embryo. To generalize the intended target to other relatable targets, this assay endpoint is annotated to the zebrafish development intended target family, where the subfamily is craniofacial morphogenesis.
# Zebrafish husbandry: Tropical 5D wild-type adult zebrafish were housed in at an approximate density of 1000 per 100 gallon tank at the Sinnhuber Aquatic Research Laboratory, Oregon State University, Corvallis, OR. Each tank was kept at standard laboratory conditions of 28C on a 14-h light/10-h dark photoperiod in fish water consisting of reverse osmosis water supplemented with a commercially available salt (Instant Ocean). Spawning funnels were placed into the tanks the night prior, and embryos were collected and staged. To increase bioavailability, the chorion was enzymatically removed using pronase (63.6mg/ml, >/= 3.5U/mg, Sigma-Aldrich: P5147) at 4 hours post fertilization (hpf) using a custom automated dechorionator.Chemical exposures: Six hpf dechorionated embryos were placed 1 embryo per well in a 96-well plate prefilled with 90 ul of EM using automated embryo placement systems (AEPS). Ten microliters of each row of dilution plate 2 was added to 2 exposure plates. The final DMSO concentration used was 0.64% (vol/vol). Thirty-two embryos were also exposed to 5uM trimethyltin chloride (positive control). Plates were sealed to prevent evaporation and foil covered to reduce light exposure and kept in a 28C incubator. Embryos were statically exposed until 120 hpf. At 24 hpf, embryos were assessed for photomotor response using a custom photomotor response analysis tool (PRAT) and for developmental toxicity endpoints (MO24: mortality at 24 hpf, DP: developmental progression, SM: spontaneous movement, and NC: notochord distortion). At 120 hpf, locomotor activity was measured using Viewpoint Zebralab and assessed for 13 endpoints. Zebrafish acquisition and analysis program (ZAAP), a custom program designed to inventory, acquire, and manage zebrafish data, was used to collect developmental endpoints as either present or absent (i.e., binary responses were recorded). If mortality occurred for an embryo (at either 24 or 120 hpf), the non-mortality endpoints were not measured.
SMILES,outcome,AC50
OCC(F)(F)OC(F)(F)C(F)(F)OC(F)(F)C(F)(F)OC(F)(F)F,inactive,
O=C(O)C(F)(F)C(F)(F)C(=O)O,inactive,
CC(O)C(F)(F)C(F)(F)F (centres undefined),inactive,
O=C(O)C=CC(F)(C(F)(F)F)C(F)(F)F,inactive,
NC(=O)C(F)(F)C(F)(F)F,inactive,
C=CC(=O)OCC(F)(F)C(F)F,inactive,
OCC(F)(F)OC(F)(F)C(F)(F)OC(F)(F)C(F)(F)OC(F)(F)CO,,28.9 µM (active)
O=C(O)C(F)(F)OC(F)(F)C(F)(F)OC(F)(F)C(=O)O,inactive,
OCC(F)(F)OC(F)(F)C(F)(F)OC(F)(F)CO,inactive,
O=C(O)C(F)(OC(F)(F)C(F)(F)C(F)(F)F)C(F)(F)F (centres undefined),inactive,
O=C(O)C(F)(F)OC(F)(F)C(F)(F)OC(F)(F)F,inactive,
COC(=O)C(F)(F)C(F)(F)OC(F)(C(F)(F)F)C(F)(F)OC(F)=C(F)F (centres undefined),inactive,
O=S(=O)(F)C(F)(F)C(F)(F)C(F)(F)C(F)(F)C(F)(F)C(F)(F)C(F)(F)C(F)(F)F,inactive,
FC(F)(F)C(F)(C(F)(F)F)C(F)(F)C(F)(F)CC1CO1 (centres undefined),inactive,
